Reference: ChEMBL document CHEMBL3433997, “St. Jude Leishmania screening dataset” (2016)

Legend:
Type in all cases: functional
[1] = target: Solute carrier family 2, facilitated glucose transporter member 1 (Homo sapiens) (UniProt P11166); assay: ST_JUDE_LEISH: Cytotoxicity at 2uM final concentration against transgenic Leishmania Mexicana promastigotes LmGLUT1 that are glucose transport deficient and complemented with the human glucose transporter GLUT1. Activity is measured by DNA content using SYBR green in vitro
Solute carrier family 2, facilitated glucose transporter member 1 (Homo sapiens), sequence (P11166 whole entry): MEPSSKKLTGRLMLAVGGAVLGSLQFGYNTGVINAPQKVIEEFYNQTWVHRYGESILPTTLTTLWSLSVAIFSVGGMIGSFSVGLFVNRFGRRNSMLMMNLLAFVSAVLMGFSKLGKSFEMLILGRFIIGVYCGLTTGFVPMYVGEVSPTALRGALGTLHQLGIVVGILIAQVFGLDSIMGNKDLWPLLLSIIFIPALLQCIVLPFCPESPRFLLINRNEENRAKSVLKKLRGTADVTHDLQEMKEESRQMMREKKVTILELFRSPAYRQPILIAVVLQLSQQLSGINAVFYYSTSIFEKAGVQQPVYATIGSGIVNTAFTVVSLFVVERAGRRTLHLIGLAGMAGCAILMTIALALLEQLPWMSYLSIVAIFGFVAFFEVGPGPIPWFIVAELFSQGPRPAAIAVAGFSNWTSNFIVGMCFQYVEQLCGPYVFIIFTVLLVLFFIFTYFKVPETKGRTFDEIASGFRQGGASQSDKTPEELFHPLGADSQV

[2] = target: Hexose transporter 1 (Plasmodium falciparum) (UniProt O97467); assay: ST_JUDE_LEISH: Cytotoxicity at 2uM final concentration against transgenic Leishmania Mexicana promastigotes LmPfHT that are glucose transport deficient and complemented with the Plasmodium falciparum hexose transporter. Activity is measured by DNA content using SYBR green in vitro
[3] = target: Glucose transporter (Leishmania mexicana) (UniProt O61059); assay: ST_JUDE_LEISH: Cytotoxicity at 2uM final concentration against transgenic Leishmania Mexicana promastigotes LmGT2 that are glucose transport deficient and complemented with the L. Mexicana glucose transporter 2. Activity is measured by DNA content using SYBR green in vitro

SMILES | inhibition [1] | inhibition [2] | inhibition [3]
CCCCNCCOc1ccc(-c2nc(-c3ccccc3)c(-c3ccccc3)[nH]2)cc1 | 1.09% | -0.08% | 0.53%
COc1ccccc1/C=C/C(=O)NCCC1CCN(CCCCCNC(=O)/C=C/c2ccc(Cl)c(Cl)c2)CC1 | 16.2% | 13% | 12.2%
O=C(C=Cc1ccc(Cl)c(Cl)c1)NCCCCCN1CCCC(CCCNC(=O)c2sc3ccccc3c2Cl)C1 (centres undefined) | 2.3% | 1.22% | -0.49%
CC1CCCCN1Cc1cccc(-c2c[nH]c3nc(NC4CCCC4)ncc23)c1 (centres undefined) | 10.8% | 6.53% | 6.08%
CSc1ccc2ccccc2c1CCNCCCCNCCc1c(SC)ccc2ccccc12 | 68.9% | 96.1% | 81.6%
FC(F)(F)c1ccc2[nH]ccc(=NN=Cc3ccccc3Cl)c2c1 | 2.85% | 1.66% | 1.62%
O=C(Nc1ccc(-c2cccc(-c3nc4ccccc4[nH]3)c2)cc1)c1cnn2cccnc12 | 7.76% | 2.12% | -0.16%
O=C(NCC1CCC1)c1cnc(Nc2cccc(Cl)c2)nc1N1CCC1 | 14.5% | 12.8% | 12.4%
Cc1nc(C)c(-c2ccc(Oc3cc(Cl)cc(Cl)c3)cc2)c(O)c1Br | 1.01% | 2.38% | -1.58%
CCCN(CC1CC1)c1ncc(-c2cccc(CNCc3ccccc3O)c2)cn1 | -1.8% | -2.3% | -1.63%
CC1(C)N=C(N)N=C(N)N1c1ccc(I)cc1 | 5.79% | 5.57% | 6.6%
COc1cccc(CN2CCCC(OC(c3ccc(F)cc3)c3ccc(F)cc3)C2)c1O (centres undefined) | 0.04% | 0.76% | -1.69%
CCC(C)c1ccc(NC(=O)Nc2ccc(Cn3ncc(N4CCCNCC4)c(Cl)c3=O)cc2)cc1 (centres undefined) | 3.78% | 4.71% | -0.01%
